Results: article PMC7862700, “An all-to-all approach to the identification of sequence-specific readers for epigenetic DNA modifications on cytosine”

Experiments:
Experiment in all cases: DAPPL (digital affinity profiling via proximity ligation, sequencing); 10 mM Tris-HCl pH 7.5, 50 mM NaCl, 1 mM DTT, 4% glycerol, room temperature, 30 min; GST-TFs on glutathione beads, 16-mer random dsDNA library, 0.1% formaldehyde crosslink after washing; high values mean tight binding
FEV = biological target: T1, FEV (Homo sapiens, UniProt Q99581 1-238); conditions: protein: recombinant; tags: N-terminal GST; dsDNA, one strand shown
T1 sequence: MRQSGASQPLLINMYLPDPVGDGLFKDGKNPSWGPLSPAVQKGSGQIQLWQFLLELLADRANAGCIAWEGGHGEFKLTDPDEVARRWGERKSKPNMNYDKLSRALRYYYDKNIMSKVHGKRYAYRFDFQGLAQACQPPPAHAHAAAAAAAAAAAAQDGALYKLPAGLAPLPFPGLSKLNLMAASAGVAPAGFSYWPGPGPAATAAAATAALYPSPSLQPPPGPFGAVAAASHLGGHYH
Method in brief: (§1)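 Human transcription factors were made in yeast as GST fusions, captured on glutathione beads and barcoded with DNA. With a tag-only sample included, the pool was incubated with 200 nmole of a random double-stranded 16-mer DNA library in Tris/NaCl/DTT/glycerol buffer at room temperature for 30 min, then crosslinked with 0.1% formaldehyde after washing, ligated by proximity, amplified and sequenced. For binding signal, each hexamer's read frequency for a factor is divided by its frequency for the tag-only sample.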

ETV5 = ETV5 (Homo sapiens, UniProt P41161 1-510); conditions: protein: recombinant; tags: N-terminal GST; dsDNA, one strand shown
Method in brief: as §1

HSF1 = HSF1 (Homo sapiens, UniProt Q00613 1-529); conditions: protein: recombinant; tags: N-terminal GST; chain copies: 3; dsDNA, one strand shown
Method in brief: as §1

SPIC = biological target: T2, SPIC (Homo sapiens, UniProt Q8N5J4 1-248); conditions: protein: recombinant; tags: N-terminal GST; dsDNA, one strand shown
T2 sequence: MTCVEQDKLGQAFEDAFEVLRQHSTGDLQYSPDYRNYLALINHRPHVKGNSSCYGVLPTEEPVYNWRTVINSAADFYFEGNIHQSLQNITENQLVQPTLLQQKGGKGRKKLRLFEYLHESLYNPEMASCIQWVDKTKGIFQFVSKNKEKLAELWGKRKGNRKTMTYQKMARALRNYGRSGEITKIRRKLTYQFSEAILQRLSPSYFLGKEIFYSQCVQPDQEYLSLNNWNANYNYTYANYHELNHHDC
Method in brief: as §1

ELF4 = ELF4 (Homo sapiens, UniProt Q99607 1-663); conditions: protein: recombinant; tags: N-terminal GST; dsDNA, one strand shown
Method in brief: as §1

ELK4 = biological target: T3, ELK4 (Homo sapiens, UniProt P28324-2 1-405); conditions: protein: recombinant; tags: N-terminal GST; dsDNA, one strand shown
T3 sequence: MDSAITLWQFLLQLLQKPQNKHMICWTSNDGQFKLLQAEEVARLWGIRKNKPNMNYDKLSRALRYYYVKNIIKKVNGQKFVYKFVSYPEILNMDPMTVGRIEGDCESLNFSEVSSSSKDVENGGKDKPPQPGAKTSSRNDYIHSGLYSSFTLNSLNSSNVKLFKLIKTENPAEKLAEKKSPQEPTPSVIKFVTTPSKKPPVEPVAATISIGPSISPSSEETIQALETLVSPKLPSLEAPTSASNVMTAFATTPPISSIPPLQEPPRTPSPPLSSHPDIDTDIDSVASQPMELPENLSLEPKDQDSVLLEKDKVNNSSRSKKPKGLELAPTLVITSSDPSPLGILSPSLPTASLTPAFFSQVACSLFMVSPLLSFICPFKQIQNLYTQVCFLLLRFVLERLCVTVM
Method in brief: as §1

ETV2 = biological target: T4, ETV2 (Homo sapiens, UniProt O00321 1-342); conditions: protein: recombinant; tags: N-terminal GST; dsDNA, one strand shown
T4 sequence: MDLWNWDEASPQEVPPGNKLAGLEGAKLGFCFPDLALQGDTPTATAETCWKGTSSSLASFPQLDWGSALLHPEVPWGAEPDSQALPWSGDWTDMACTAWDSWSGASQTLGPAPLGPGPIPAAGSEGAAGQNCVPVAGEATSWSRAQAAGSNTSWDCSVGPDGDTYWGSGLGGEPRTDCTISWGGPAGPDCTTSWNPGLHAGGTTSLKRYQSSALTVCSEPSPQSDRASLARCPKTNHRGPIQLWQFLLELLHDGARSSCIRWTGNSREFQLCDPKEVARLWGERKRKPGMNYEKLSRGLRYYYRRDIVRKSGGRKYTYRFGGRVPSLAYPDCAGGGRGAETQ
Method in brief: as §1

ELF3 = biological target: T5, ELF3 (Homo sapiens, UniProt P78545 1-371); conditions: protein: recombinant; tags: N-terminal GST; dsDNA, one strand shown
T5 sequence: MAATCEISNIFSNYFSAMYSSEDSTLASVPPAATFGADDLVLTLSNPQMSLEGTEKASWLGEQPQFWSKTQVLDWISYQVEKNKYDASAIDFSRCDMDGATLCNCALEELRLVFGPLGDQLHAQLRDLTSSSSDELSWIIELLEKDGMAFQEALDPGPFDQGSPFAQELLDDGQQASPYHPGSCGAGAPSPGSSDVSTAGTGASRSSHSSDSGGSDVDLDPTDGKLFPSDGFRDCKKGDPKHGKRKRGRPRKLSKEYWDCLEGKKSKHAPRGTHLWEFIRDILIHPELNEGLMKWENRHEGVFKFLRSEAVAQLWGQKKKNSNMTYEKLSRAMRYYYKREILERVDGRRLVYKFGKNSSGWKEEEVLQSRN
Method in brief: as §1

CRX = CRX (Homo sapiens, UniProt O43186 1-299); conditions: protein: recombinant; tags: N-terminal GST; dsDNA, one strand shown
Method in brief: as §1

ETV1 = ETV1 (Homo sapiens, UniProt P50549 1-477); conditions: protein: recombinant; tags: N-terminal GST; dsDNA, one strand shown
Method in brief: as §1

ERF = biological target: T6, ERF (Homo sapiens, UniProt P50548 1-548); conditions: protein: recombinant; tags: N-terminal GST; dsDNA, one strand shown
T6 sequence: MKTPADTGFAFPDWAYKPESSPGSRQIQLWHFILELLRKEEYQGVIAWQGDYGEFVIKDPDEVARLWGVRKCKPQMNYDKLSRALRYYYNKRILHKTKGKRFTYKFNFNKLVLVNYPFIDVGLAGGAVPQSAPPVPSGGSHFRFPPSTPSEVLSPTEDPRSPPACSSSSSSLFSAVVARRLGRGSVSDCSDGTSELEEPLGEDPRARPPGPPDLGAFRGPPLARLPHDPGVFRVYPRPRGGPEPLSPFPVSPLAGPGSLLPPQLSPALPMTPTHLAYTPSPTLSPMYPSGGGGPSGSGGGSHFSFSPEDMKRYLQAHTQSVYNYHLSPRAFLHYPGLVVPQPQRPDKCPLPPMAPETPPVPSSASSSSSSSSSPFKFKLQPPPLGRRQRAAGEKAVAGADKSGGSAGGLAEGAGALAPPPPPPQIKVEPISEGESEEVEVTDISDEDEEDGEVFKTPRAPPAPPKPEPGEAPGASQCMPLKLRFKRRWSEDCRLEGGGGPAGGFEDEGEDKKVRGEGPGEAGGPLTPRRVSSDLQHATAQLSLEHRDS
Method in brief: as §1

ETV3L = biological target: T7, ETV3L (Homo sapiens, UniProt Q6ZN32 1-361); conditions: protein: recombinant; tags: N-terminal GST; dsDNA, one strand shown
T7 sequence: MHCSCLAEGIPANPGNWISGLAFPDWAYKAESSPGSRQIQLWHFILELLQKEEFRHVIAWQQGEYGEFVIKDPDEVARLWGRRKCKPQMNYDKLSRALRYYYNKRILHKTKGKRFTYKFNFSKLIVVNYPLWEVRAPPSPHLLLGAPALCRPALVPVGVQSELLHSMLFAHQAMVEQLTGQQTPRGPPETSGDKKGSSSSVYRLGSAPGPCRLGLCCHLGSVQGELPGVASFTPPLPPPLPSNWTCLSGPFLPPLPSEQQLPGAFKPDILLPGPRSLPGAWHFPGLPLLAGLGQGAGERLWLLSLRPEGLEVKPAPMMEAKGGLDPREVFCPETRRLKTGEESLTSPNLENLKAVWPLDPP
Method in brief: as §1

ETS2 = biological target: T8, ETS2 (Homo sapiens, UniProt P15036 1-469); conditions: protein: recombinant; tags: N-terminal GST; dsDNA, one strand shown
T8 sequence: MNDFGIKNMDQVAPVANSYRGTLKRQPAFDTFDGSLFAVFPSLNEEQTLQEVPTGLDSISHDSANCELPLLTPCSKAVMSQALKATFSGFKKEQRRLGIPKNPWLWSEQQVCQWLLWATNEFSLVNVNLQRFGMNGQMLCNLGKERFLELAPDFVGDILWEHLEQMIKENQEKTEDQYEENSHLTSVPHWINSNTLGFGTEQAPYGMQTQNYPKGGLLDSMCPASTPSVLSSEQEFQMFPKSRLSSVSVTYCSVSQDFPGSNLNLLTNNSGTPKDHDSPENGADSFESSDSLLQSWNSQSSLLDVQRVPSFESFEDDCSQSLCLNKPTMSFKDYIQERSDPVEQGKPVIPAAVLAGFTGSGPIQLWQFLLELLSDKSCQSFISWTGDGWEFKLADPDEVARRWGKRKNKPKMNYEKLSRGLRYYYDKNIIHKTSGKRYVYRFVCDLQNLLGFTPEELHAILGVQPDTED
Method in brief: as §1

SPDEF = biological target: T9, SPDEF (Homo sapiens, UniProt O95238 1-335); conditions: protein: recombinant; tags: N-terminal GST; dsDNA, one strand shown
T9 sequence: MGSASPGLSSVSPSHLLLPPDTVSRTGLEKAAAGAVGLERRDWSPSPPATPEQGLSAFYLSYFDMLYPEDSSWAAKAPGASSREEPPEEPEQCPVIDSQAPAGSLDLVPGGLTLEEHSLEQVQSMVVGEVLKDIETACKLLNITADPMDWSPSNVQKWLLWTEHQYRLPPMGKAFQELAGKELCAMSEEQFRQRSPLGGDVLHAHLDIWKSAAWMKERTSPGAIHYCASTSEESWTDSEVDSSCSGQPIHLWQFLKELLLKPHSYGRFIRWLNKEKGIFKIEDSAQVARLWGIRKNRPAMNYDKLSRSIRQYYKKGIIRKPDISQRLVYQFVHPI
Method in brief: as §1

ETV7 = biological target: T10, ETV7 (Homo sapiens, UniProt Q9Y603 1-341); conditions: protein: recombinant; tags: N-terminal GST; dsDNA, one strand shown
T10 sequence: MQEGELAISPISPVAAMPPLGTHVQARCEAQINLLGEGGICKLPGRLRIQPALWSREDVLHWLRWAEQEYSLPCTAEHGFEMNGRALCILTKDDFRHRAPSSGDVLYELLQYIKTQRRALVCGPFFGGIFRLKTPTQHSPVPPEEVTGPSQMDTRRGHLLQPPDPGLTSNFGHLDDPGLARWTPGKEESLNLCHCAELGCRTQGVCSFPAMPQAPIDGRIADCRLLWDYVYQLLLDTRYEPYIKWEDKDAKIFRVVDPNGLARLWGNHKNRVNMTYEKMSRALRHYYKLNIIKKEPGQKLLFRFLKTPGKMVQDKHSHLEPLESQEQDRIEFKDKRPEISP
Method in brief: as §1

ELF5 = biological target: T11, ELF5 (Homo sapiens, UniProt Q9UKW6-2 1-255); conditions: protein: recombinant; tags: N-terminal GST; dsDNA, one strand shown
T11 sequence: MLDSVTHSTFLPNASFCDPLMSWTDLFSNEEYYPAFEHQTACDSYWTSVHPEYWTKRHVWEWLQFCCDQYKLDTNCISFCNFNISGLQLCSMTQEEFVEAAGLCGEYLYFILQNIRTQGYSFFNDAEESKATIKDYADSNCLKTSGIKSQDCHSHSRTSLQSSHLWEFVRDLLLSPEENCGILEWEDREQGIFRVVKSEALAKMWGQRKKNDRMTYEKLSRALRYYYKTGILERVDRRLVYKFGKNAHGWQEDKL
Method in brief: as §1

ETV3 = biological target: T12, ETV3 (Homo sapiens, UniProt P41162-2 1-143); conditions: protein: recombinant; tags: N-terminal GST; dsDNA, one strand shown
T12 sequence: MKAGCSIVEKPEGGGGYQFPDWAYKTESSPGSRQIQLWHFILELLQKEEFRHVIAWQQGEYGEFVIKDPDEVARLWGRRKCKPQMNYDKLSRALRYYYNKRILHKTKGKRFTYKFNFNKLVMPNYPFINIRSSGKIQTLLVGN
Method in brief: as §1

ETV6 = ETV6 (Homo sapiens, UniProt P41212 1-452); conditions: protein: recombinant; tags: N-terminal GST; dsDNA, one strand shown
Method in brief: as §1

Sequence of CRX (O43186 whole entry): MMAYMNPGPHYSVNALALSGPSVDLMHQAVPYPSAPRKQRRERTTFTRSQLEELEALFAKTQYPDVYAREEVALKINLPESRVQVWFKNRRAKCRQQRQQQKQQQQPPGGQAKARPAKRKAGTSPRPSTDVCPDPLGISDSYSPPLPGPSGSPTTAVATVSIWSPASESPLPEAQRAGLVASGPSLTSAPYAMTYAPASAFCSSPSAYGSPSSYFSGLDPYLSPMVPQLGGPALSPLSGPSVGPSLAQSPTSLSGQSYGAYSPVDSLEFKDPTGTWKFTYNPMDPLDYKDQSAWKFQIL
Sequence of HSF1 (Q00613 whole entry): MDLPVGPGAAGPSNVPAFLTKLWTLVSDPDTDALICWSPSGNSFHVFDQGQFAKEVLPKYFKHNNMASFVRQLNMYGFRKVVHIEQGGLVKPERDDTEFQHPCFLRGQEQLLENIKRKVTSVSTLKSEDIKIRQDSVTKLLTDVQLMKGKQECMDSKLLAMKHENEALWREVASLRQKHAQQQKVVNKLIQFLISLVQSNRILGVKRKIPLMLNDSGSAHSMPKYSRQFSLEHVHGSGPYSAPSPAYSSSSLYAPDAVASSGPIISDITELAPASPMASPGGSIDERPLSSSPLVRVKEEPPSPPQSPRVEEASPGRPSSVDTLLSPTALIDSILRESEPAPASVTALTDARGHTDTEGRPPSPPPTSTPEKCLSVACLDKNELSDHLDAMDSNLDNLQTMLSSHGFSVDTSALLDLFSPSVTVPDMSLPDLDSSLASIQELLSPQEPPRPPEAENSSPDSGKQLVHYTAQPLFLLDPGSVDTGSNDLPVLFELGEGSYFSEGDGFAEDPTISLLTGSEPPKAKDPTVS
Sequence of ELF4 (Q99607 whole entry): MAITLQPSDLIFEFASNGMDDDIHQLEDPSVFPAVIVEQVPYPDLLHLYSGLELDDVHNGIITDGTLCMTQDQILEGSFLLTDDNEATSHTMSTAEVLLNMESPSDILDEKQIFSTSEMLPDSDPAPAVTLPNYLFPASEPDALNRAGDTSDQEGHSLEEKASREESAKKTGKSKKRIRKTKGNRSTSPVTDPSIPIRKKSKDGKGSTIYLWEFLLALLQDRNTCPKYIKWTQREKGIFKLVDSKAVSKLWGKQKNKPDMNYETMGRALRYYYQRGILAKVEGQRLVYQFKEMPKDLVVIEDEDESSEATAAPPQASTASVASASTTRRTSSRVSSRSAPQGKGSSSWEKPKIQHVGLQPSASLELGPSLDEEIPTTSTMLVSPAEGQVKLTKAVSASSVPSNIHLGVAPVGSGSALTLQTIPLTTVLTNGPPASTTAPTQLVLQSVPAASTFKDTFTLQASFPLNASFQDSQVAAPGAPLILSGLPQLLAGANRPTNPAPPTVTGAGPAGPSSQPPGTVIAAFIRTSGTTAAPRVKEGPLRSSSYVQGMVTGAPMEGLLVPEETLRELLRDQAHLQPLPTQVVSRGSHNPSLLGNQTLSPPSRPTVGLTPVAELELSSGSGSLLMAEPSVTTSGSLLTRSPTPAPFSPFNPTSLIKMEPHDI
Sequence of ETV1 (P50549 whole entry): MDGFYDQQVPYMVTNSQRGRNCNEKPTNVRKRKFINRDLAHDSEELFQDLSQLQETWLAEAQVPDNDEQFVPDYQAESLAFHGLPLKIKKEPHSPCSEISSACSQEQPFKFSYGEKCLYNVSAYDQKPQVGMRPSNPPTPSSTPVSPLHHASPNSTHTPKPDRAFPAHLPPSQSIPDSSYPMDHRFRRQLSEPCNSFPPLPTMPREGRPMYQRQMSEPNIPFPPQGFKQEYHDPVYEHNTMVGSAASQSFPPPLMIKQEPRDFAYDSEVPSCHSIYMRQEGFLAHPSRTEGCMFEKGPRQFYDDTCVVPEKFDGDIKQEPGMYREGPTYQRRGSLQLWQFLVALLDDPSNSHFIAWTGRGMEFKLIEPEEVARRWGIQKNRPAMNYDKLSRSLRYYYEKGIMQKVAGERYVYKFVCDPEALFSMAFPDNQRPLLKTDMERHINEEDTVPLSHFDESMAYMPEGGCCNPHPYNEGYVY
Sequence of ETV6 (P41212 whole entry): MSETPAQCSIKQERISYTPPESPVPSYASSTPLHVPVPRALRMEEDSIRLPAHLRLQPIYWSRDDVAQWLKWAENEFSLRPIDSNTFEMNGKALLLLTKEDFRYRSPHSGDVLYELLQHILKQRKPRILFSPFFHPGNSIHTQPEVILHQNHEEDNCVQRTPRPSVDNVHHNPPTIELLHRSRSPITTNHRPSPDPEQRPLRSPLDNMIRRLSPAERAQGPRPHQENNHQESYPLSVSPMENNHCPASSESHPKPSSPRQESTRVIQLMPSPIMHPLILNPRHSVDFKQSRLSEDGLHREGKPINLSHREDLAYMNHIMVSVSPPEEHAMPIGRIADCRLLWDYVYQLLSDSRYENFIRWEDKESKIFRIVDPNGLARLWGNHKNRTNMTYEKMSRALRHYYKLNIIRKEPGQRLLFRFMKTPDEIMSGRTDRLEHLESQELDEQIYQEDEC
Sequence of ETV5 (P41161 whole entry): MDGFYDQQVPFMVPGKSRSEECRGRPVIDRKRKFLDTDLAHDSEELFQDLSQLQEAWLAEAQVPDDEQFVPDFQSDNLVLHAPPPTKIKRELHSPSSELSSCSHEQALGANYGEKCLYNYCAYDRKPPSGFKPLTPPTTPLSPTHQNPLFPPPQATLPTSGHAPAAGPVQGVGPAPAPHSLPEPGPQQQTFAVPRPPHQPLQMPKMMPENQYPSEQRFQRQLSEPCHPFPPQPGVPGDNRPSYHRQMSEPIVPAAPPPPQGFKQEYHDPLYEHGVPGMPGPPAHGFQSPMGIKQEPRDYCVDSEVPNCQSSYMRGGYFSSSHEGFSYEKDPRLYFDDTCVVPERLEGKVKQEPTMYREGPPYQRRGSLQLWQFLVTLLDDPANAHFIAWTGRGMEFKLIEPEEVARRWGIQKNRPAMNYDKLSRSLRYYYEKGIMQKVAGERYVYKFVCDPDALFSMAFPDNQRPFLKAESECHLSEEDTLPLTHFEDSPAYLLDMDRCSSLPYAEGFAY

ATTTTG
binding signal (FEV): 1.15 fold enrichment (6-mer frequency, TF over GST control) | binding signal (ETV5): 1.28 fold enrichment (6-mer frequency, TF over GST control) | binding signal (HSF1): 1.28 fold enrichment (6-mer frequency, TF over GST control) | binding signal (SPIC): 1.09 fold enrichment (6-mer frequency, TF over GST control) | binding signal (ELF4): 1.25 fold enrichment (6-mer frequency, TF over GST control) | binding signal (ELK4): 1.31 fold enrichment (6-mer frequency, TF over GST control) | binding signal (ETV2): 1.33 fold enrichment (6-mer frequency, TF over GST control) | binding signal (ELF3): 1.31 fold enrichment (6-mer frequency, TF over GST control) | binding signal (CRX): 1.32 fold enrichment (6-mer frequency, TF over GST control) | binding signal (ETV1): 1.31 fold enrichment (6-mer frequency, TF over GST control) | binding signal (ERF): 1.24 fold enrichment (6-mer frequency, TF over GST control) | binding signal (ETV3L): 1.29 fold enrichment (6-mer frequency, TF over GST control) | binding signal (ETS2): 1.2 fold enrichment (6-mer frequency, TF over GST control) | binding signal (SPDEF): 1.09 fold enrichment (6-mer frequency, TF over GST control) | binding signal (ETV7): 1.14 fold enrichment (6-mer frequency, TF over GST control) | binding signal (ELF5): 1.2 fold enrichment (6-mer frequency, TF over GST control) | binding signal (ETV3): 1.1 fold enrichment (6-mer frequency, TF over GST control) | binding signal (ETV6): 1.24 fold enrichment (6-mer frequency, TF over GST control)
